Measurements reported in PubChem BioAssay (NCATS).
Records with an inconclusive call do not appear. Calls of active or inactive are those of the source. Unless noted, the call rests on the fitted dose curve; in most records, active means well fitted curve in the direction sought with a large enough effect; inconclusive means small, poorly fitted or top-dose-only effect, or another doubt; inactive means no such curve, though single readings can be large; an effect the other way counts as inactive or inconclusive.

Key:
[1] = molecular target: Cytochrome P450 3A4 (Homo sapiens) (UniProt P08684); test: qHTS Assay for Inhibitors and Substrates of Cytochrome P450 3A4 (AID 884); further: on the % scale 0 is the no-effect control and ±100 the full control effect; nearly all actives have a fitted effect of over 50% in size
Cytochrome P450 3A4 (Homo sapiens), sequence (P08684 whole entry, looked up): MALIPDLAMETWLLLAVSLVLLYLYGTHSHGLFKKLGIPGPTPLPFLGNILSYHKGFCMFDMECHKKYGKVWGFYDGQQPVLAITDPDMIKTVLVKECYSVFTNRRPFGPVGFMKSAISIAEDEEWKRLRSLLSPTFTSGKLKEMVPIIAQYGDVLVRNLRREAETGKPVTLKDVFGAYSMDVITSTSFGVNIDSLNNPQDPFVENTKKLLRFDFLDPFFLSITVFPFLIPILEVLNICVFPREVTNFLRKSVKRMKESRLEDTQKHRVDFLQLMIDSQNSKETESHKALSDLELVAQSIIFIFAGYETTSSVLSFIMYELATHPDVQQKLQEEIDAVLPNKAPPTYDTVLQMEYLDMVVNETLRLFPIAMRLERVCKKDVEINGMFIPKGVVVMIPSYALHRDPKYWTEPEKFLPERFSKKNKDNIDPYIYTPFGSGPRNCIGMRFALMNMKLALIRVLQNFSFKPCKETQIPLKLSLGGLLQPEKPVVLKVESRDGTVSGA
Procedure, shortened: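 20 nM human CYP3A4 with 25 uM Luciferin-PPXE (at KM) in 200 mM KPO4, preincubated 10 min with compound; NADPH regeneration started a 60 min RT reaction. Luciferin detected by luminescence, normalized to 57 uM ketoconazole as full inhibition.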

[2] = Confirmation and Secondary Assay for Modulators of Hemoglobin Beta Chain Splicing at IVS2 654 locus (AID 910);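 further: HeLa cells stably carrying EGFP split by mutant beta-globin IVS2-654 intron; % of control where 0% means no effect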
Procedure, shortened: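 HeLa cells stably expressing EGFP interrupted by β-globin IVS2-654 intron, seeded overnight in Opti-MEM/2% FCS, then treated 2 days at 37 °C. Restored splicing read as total peak GFP intensity per well by laser scanning cytometry (488 nm excitation, 500–520 nm emission); 500 nM antisense PNA as control.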

[3] = Confirmation and Secondary Assay for Modulators of Hemoglobin Beta Chain Splicing at IVS2 705 locus (AID 930);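 further: HeLa cells stably expressing the EGFP-705 splicing reporter; GFP fluorescence per well restored by corrected splicing of the IVS2-705 intron in EGFP; % of control where 0% means no effect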
Procedure, shortened: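 Per-well GFP, captured at 1 x 8 µm resolution with 488 nm excitation, served as the read-out for HeLa EGFP-705 cells incubated 2 days with test compound versus DMSO.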

[4] = qHTS Assay for Lipid Storage Modulators (AID 1519; calls by dose curve; on activity change, negative = inhibition: on the % scale 0 is the no-effect control and ±100 the full control effect); conditions: Drosophila S3 cells, BODIPY lipid droplet/cell ratio, laser cytometry, cells loaded with oleic acid; for activity change, negative = inhibition: at 57.5 µM (top of the series)
Procedure, shortened: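 Cells seeded at 5,000 per well were treated with compounds over a concentration series and loaded with oleic acid (400 uM, as added). Lipid droplet fluorescence (488 nm excitation, 500-530 nm channel) was read by laser-scanning cytometry and normalized to 20 uM Triacsin C.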

[5] = molecular target: Cytochrome P450 3A4 (Homo sapiens) (UniProt P08684); test: qHTS Assay for Activators of Cytochrome P450 3A4 (AID 885); further: nearly all actives have a fitted effect of over 65% in size
Procedure, shortened: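 Human CYP3A4 (20 nM) with Luciferin-PPXE at 25 uM (its KM) in 200 mM KPO4; 10 min compound preincubation, then NADPH regeneration and 60 min reaction at RT. Luciferin read by luminescence; normalized to 57 uM ketoconazole full inhibition.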

[6] = measured here: cell count channel max response
[7] = measured here: lipid channel max response

SMILES | Potency [1] | Potency [2] | Potency [3] | activity change, negative = inhibition [4] | max response [4, 6] | max response [4, 7] | Potency [5]
CC(C)C(C)/C=C/C(C)C1CCC2C3=CC=C4CC(O)CCC4(C)C3CCC21C (centres undefined) | inactive | inactive | inactive | 4.22% (inactive) | 8.27% | 15.2% | –
COC(=O)c1cc(=O)c(O)c2c(O)c(O)ccc2c1 | inactive | inactive | inactive | -1% (inactive) | -7.53% | -9.52% | –
CC(C)=CC1C(CO)C1(C)C (centres undefined) | inactive | inactive | inactive | 4.52% (inactive) | 11.9% | 18.1% | –
COc1ccc(-c2cc(=O)c3c(O)c(OC)c(O[C@@H]4OC(COC5OC(C)C(O)C(O)[C@@H]5O)C(O)C(O)C4O)cc3o2)cc1 (some centres undefined) | inactive | inactive | inactive | 4.35% (inactive) | 13.3% | 15.5% | –
COc1c(C(C)C)oc2cc3oc(=O)ccc3cc12 | inactive | inactive | inactive | 5.54% (inactive) | 15.7% | 22.2% | –
COc1ccc2c(c1)CCC1C2CC[C@@]2(C)C(O)CCC12 (some centres undefined) | inactive | inactive | inactive | 6.39% (inactive) | 9.55% | 16.1% | –
CC1O[C@@H](O[C@H]2C(Oc3cc(O)c4c(=O)cc(-c5ccc(O)cc5)oc4c3)OC(CO)C(O)C2O)C(O)C(O)C1O (some centres undefined) | inactive | inactive | inactive | 4.65% (inactive) | 16.6% | 23.3% | –
CC(=O)O[C@@]1(C(C)=O)CCC2C3C=C(Cl)C4=CC(=O)CC[C@]4(C)C3CC[C@]21C (some centres undefined) | inactive | inactive | inactive | -2.19% (inactive) | -10.2% | -9.83% | –
O=c1c(O)cccc2cc(O)c(O)c(O)c12 | – | inactive | – | 9.52% (inactive) | 11.8% | 24.4% | inactive
CCOc1cccc(C(=O)c2ccc(O)c(O)c2O)c1 | inactive | inactive | inactive | 3.56% (inactive) | 9.44% | -1.04% | –
CC(CC(O)C1OC1(C)C)C1CCC2(C)C3=CCC4C(C)(C)C(=O)CCC4(C)C3CC[C@@]12C (some centres undefined) | inactive | inactive | inactive | 3.08% (inactive) | 2.59% | 11% | –
CC(=O)C1CCC2C3CCC4=CC(=O)CC[C@@]4(C)C3CC[C@]12C (some centres undefined) | inactive | inactive | inactive | 4.88% (inactive) | 4.44% | 13.5% | –
CC(=O)OC1CC[C@]2(C)C(CC(OC(C)=O)[C@]3(C)C2CC[C@@]2(C)C(c4ccoc4)OC(=O)C4O[C@]432)C1(C)C (some centres undefined) | inactive | inactive | inactive | 15.1% (inactive) | 12.6% | 25.6% | –
CC1=C(C(=O)O)N2C(=O)C(NC(=O)C(N)C3=CCC=CC3)C2SC1 (centres undefined) | inactive | inactive | inactive | 10.8% (inactive) | 14% | 29.2% | –
CCc1ccc2c(O)c3c(cc2c1C(=O)OC)C(=O)c1c(O)ccc(O)c1C3=O | inactive | inactive | inactive | 12.8% (inactive) | 5.77% | 24.1% | –
C/C(=C\CO)CCC(C)CCCC(C)CCCC(C)C (centres undefined) | inactive | inactive | inactive | 6.09% (inactive) | 8.07% | 14.9% | –
CC(C)CCCC(C)C1CCC2C3C(=O)C=C4CC(O)CC[C@@]4(C)C3CC[C@@]12C (some centres undefined) | inactive | inactive | inactive | -2.06% (inactive) | 8.46% | 5.18% | –
CC12CCCC(O)(C1)C1CC(C)(C)C1CC2 (centres undefined) | inactive | inactive | inactive | 4.18% (inactive) | -0.674% | 2.69% | –
CCCCCCCC/C=C/CCCCCCCCOP(=O)([O-])OCC[N+](C)(C)C | inactive | inactive | inactive | 12.8% (inactive) | 12.4% | 28.9% | –
C=CCCCCCCCCCCCc1ccco1 | inactive | inactive | inactive | 3.13% (inactive) | 16.1% | 21.7% | –
CC(C)CCCC(C)C1CCC2C3CC(O)[C@@]4(O)CC(O)CC[C@@]4(C)C3CC[C@@]12C (some centres undefined) | inactive | inactive | inactive | 4.13% (inactive) | 10.2% | 14.9% | –
COC(=O)CCC(C)C1CCC2C3CC[C@H]4CC(O)CC[C@@]4(C)C3CC(O)[C@]12C (some centres undefined) | inactive | inactive | inactive | 1.15% (inactive) | -3.87% | -3.09% | –
COc1cc(O)c(C(=O)/C=C/c2ccccc2)c(OC)c1 | – | inactive | inactive | -11.9% (inactive) | 2.78% | -7.25% | inactive

SMILES | Potency [1] | Potency [2] | Potency [3] | activity change, negative = inhibition [4] | max response [4, 6] | max response [4, 7] | Potency [5]
COc1ccc(-c2coc3cc(O)ccc3c2=O)c(O)c1O | inactive | inactive | inactive | 8.68% (inactive) | -1.1% | 7.57% | –
COC(=O)/C=C/C(C)=C/C=C/C(C)=C/C=C/C=C(C)/C=C/C=C(C)/C=C/C(=O)O | inactive | inactive | inactive | 5.02% (inactive) | 17.2% | 24.2% | –
CCCCCCCCCCCCCCC(C(=O)O)C(O)(CC(=O)OC)C(=O)O (centres undefined) | inactive | inactive | inactive | 5.93% (inactive) | 16.5% | 25.2% | –
CC(CCC(=O)O)C1CCC2C3CC[C@H]4CC(O)CC[C@@]4(C)C3C=C[C@]12C (some centres undefined) | inactive | inactive | inactive | 5.52% (inactive) | 9.1% | 18.3% | –
O=C(/C=C/c1ccccc1)c1ccc(O[C@H]2OC(CO)C(O)C(O)C2O)cc1O (some centres undefined) | inactive | inactive | inactive | -0.595% (inactive) | 18.3% | 22.6% | –
CC(=O)OC1CC2C(C)(C)C(=O)C3OC3[C@]2(C)C2CC[C@@]3(C)C(c4ccoc4)OC(=O)C4OC43[C@]12C (some centres undefined) | inactive | inactive | inactive | -0.845% (inactive) | -15.4% | -5.43% | –
O=c1[nH]c(=O)n(C2CC(O)C(CO)O2)cc1F (centres undefined) | inactive | inactive | inactive | 3.4% (inactive) | 3.49% | 8.27% | –
COc1ccc(C(=O)/C=C/c2ccccc2)cc1 | inactive | inactive | inactive | 8.41% (inactive) | -9.97% | -1.31% | –
CO[C@@]1(NC(=O)CSCC#N)C(=O)N2C(C(=O)O)=C(CSc3nnnn3C)CSC21 (some centres undefined) | inactive | inactive | inactive | 5.21% (inactive) | 4.52% | 12.5% | –
C#C[C@@]1(O)CCC2C3CCc4cc(O)ccc4C3CC[C@@]21C (some centres undefined) | – | inactive | inactive | 6.48% (inactive) | 1.86% | 11.2% | –
COC(=O)CCC(C)C1CCC2C3C(O)C[C@@H]4CC(O)CC[C@@]4(C)C3CC(O)[C@]12C (some centres undefined) | – | inactive | inactive | 2.8% (inactive) | -0.322% | 3.42% | –
COC1=CC(=O)C(O)=C/C1=C\C=C\c1ccccc1 | – | inactive | inactive | -23.3% (inactive) | -8.41% | -29.1% | inactive
O=C(CC(=O)c1ccccc1)c1ccccc1 | – | inactive | inactive | 2.34% (inactive) | -0.636% | 4.72% | inactive
CCC(C)(C)C(=O)OC1CC(C)C=C2C=CC(C)C(CCC3CC(O)CC(=O)O3)C21 (centres undefined) | – | inactive | inactive | -9% (inactive) | 2.37% | -4.92% | –
CN1CCCC1c1cccnc1 (centres undefined) | – | inactive | inactive | 7.69% (inactive) | 11.9% | 23.7% | –
C=CCCCCCCCCCCCC(O)CC(O)COC(C)=O (centres undefined) | – | inactive | inactive | 12.3% (inactive) | 4.88% | 15.5% | inactive
CC1(C)OC2CC3C4CCC5=CC(=O)CCC5(C)C4(F)C(O)CC3(C)[C@]2(C(=O)CCl)O1 (some centres undefined) | – | inactive | inactive | 8% (inactive) | 13.8% | 26.2% | inactive
CC(=O)OCC(=O)[C@@]1(O)CCC2C3CC(C)C4=CC(=O)C=CC4(C)C3C(O)CC21C (some centres undefined) | – | inactive | inactive | 2.16% (inactive) | -9.81% | -3.93% | inactive
CC(C)c1c(O)ccc2c1CCC1[C@@](C)(CO)CCC[C@@]21C (some centres undefined) | – | inactive | inactive | 10.8% (inactive) | 14.4% | 26.5% | inactive
CC(=O)c1c(O)c(C)c(O)c2c1OC1=CC(=O)C(C(C)=O)C(=O)C12C (centres undefined) | – | inactive | inactive | 6.96% (inactive) | 24.8% | 22.6% | –
CC(C)C1=CC2=CCC3[C@@](C)(CCC[C@@]3(C)C(=O)O)C2CC1 (some centres undefined) | – | inactive | inactive | 4.85% (inactive) | 5.3% | 10.4% | inactive
CC(=O)OC1CC2C(C)(C)C(O)CCC2(C)C2CC[C@]3(C)C(=CC(=O)OC3c3ccoc3)C12C (some centres undefined) | – | inactive | inactive | -0.0065% (inactive) | -9.39% | -0.419% | inactive
